Experimental findings from PubChem BioAssay (Tox21) are described below.

Results filed as inconclusive are left out. Unmarked numbers belong to inactive results. Calls of active or inactive are those of the source. Unless noted, the call rests on the fitted dose curve; in most records, active means well fitted curve in the direction sought with a large enough effect in the repeat runs; inconclusive means weak or mixed curves; inactive means no such curve, though single readings can be large; an effect the other way counts as inactive or inconclusive.

A short description of experiment [1]: qHTS assay to identify small molecule antagonists of the estrogen related receptor (ERR) signaling pathway from Tox21 library - cell viability counter screen (AID 1224834). Further: nearly all actives have a fitted effect of over 30% in size. The gist of the method:
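Cytotoxicity of test substances is gauged in the same ERR cells used for the antagonist screen, after 17.5 h of compound treatment at 37 C, by CellTiter-Fluor fluorescence measured after 30 min.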

Experiment [2] concerns the target Luciferin 4-monooxygenase (Photinus pyralis) (UniProt P08659). Briefly: qHTS assay to identify small molecule inhibitors of firefly luciferase (AID 1224835). Further: series mostly up to about 120 µM; nearly all actives have a fitted effect of over 25% in size. The gist of the method: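 Inhibition of purified Photinus luciferase is measured by luminescence. Substrate levels (D-luciferin, ATP) sit at their KM values. Each compound is tested in a concentration series.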

Experiment [3] is described as follows: qHTS assay to identify small molecule agonists of the constitutive androstane receptor (CAR) signaling pathway - cell viability counter screen (AID 1224836). Further: series mostly up to about 92 µM; nearly all actives have a fitted effect of over 45% in size. The gist of the method: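 Using CellTiter-Fluor, viability of HepG2 cells harbouring hCAR and CYP2B6-2.2kb was measured following 23 h incubation with a 15-concentration compound series plus PK11195 (0.75 uM final).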
In general terms: Quantitative high-throughput screening tests each substance at several concentrations.

Experiment [4] in a line: qHTS assay to identify small molecule antagonists of the constitutive androstane receptor (CAR) signaling pathway - cell viability counter screen (AID 1224837). Further: series mostly up to about 92 µM; nearly all actives have a fitted effect of over 45% in size. The gist of the method:
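Multiplexed cytotoxicity read-out for the CAR antagonist screen: double-stable HepG2-CYP2B6-hCAR cells co-treated with 50 nM CITCO (final) and compound over 15 concentrations, incubated 23 hr, then assessed by CellTiter-Fluor fluorescence.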

The target in experiment [5] is Nuclear receptor subfamily 1 group I member 3 (Homo sapiens) (UniProt Q14994). Briefly: qHTS assay to identify small molecule antagonists of the constitutive androstane receptor (CAR) signaling pathway (AID 1224838). Further: nearly all actives have a fitted effect of over 40% in size. The gist of the method: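 Compounds were titrated across 15 concentrations onto HepG2 cells double-stably expressing hCAR and a CYP2B6-2.2kb reporter, together with 50 nM CITCO (final). After 24 h at 37 C, luciferase activity was measured by luminescence.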

Experiment [6] can be described thus: qHTS assay to identify small molecule antagonists of the estrogen related receptor signaling pathway with the pleiotropic PPARgamma coactivator (PGC) from Tox21 10K library - cell viability counter screen (AID 1224840; active means well fitted cell-killing curve with a large enough effect in the repeat runs, not every such curve was filed as active; further: nearly all actives have a fitted effect of over 40% in size). The gist of the method:
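Step one, plate 2,000 PGC/ERR cells per well; step two, incubate 6 h at 37 C/5% CO2; step three, pin-transfer compounds; step four, incubate 17.5 h; step five, add CellTiter-Fluor and read fluorescence after 30 min.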

Experiment [7] is described as follows: qHTS assay to identify small molecule antagonists of the estrogen related receptor signaling pathway with the pleiotropic PPARgamma coactivator (PGC) from Tox21 10K library (AID 1224841; call rule not given here; further: series mostly up to about 92 µM; actives are mostly falling curves and most rising ones were filed inactive; nearly all actives have a fitted effect of over 50% in size). The gist of the method: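 Antagonism in this quantitative HTS is taken from loss of luciferase signal in PGC/ERR cells. Cells (2,000/well) are treated with compounds in DMSO after a 6 h settling period and read by One-Glo luminescence after 18 h.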

A short description of experiment [8]: qHTS assay to identify small molecule agonists of the estrogen related receptor signaling pathway with the pleiotropic PPARgamma coactivator (PGC) from Tox21 10K library (AID 1224842). Further: nearly all actives have a fitted effect of over 15% in size. The gist of the method: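 Luminescence from One-Glo (30 min, room temperature) measured after PGC/ERR cells had 18 h at 37 C with pinned compound (23 nL in DMSO). Cells had been seeded at 2,000 per well and pre-incubated 6 h.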

For experiment [9], the target named is Nuclear receptor subfamily 1 group I member 3 (Homo sapiens) (UniProt Q14994). Briefly: qHTS assay to identify small molecule agonists of the constitutive androstane receptor (CAR) signaling pathway (AID 1224839). Further: nearly all actives have a fitted effect of over 15% in size. Further: potency means the concentration at half of the fitted maximal effect. The gist of the method:
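Double-stable HepG2 cells (hCAR, CYP2B6-2.2kb) seeded 4 h before compound addition. Exposure 24 h with 0.75 uM PK11195 final. Luciferase detected by ONE-Glo.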
On the % scale 0 is the no-effect control and ±100 the full control effect.

Luciferin 4-monooxygenase (Photinus pyralis), sequence (P08659 whole entry, looked up): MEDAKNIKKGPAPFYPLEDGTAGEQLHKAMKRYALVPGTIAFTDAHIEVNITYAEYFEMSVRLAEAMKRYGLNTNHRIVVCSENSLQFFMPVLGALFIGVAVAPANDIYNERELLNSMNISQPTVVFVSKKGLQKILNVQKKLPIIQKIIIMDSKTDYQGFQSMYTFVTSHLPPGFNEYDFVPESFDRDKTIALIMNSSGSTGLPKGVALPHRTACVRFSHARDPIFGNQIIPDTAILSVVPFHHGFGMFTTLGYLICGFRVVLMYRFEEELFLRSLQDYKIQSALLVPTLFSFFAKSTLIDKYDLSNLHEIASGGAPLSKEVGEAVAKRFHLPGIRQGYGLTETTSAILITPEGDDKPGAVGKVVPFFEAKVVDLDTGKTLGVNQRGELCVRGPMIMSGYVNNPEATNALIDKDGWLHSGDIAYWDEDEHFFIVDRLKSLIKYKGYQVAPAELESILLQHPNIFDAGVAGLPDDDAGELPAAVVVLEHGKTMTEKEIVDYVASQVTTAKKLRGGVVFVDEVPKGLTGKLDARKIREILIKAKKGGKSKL
Nuclear receptor subfamily 1 group I member 3 (Homo sapiens), sequence (Q14994 whole entry, looked up): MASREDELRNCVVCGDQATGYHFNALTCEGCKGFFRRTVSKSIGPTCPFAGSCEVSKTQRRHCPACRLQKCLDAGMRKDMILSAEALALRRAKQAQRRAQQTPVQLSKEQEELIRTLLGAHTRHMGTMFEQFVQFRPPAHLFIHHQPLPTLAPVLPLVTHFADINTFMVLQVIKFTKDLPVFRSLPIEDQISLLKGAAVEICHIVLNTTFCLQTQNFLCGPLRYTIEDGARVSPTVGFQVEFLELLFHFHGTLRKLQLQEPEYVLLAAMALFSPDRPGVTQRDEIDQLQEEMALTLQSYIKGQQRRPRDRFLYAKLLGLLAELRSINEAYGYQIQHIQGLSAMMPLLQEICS

For the compound `C=C1C[C@@H]2[C@H](CC[C@]3(C)C(=O)CC[C@@H]23)[C@@]2(C)C=CC(=O)C=C12`, the Potency result in [1], in experiment [2], in experiment [3], in experiment [4], in experiment [5] and in [6] was “inactive” each time. Moreover, the Potency result in [7] and in [8] was “inactive” each time.

`CCN[C@H](C)Cc1cccc(C(F)(F)F)c1`: the Potency result in [1], in experiment [2], in experiment [3], in [4], in experiment [5] and in experiment [6] was “inactive” throughout.

For `CCCCS(=O)(=O)Cl`, the Potency result in experiment [1], in [2], in experiment [3], in experiment [4], in experiment [5] and in experiment [6] was “inactive” each time. Besides, the Potency entry in experiment [7] and in experiment [8] was “inactive” in each case.

In the case of `CCNc1nc(Cl)nc(NC(C)(C)C)n1`, the Potency entry in experiment [1], in experiment [2], in experiment [3], in experiment [4], in experiment [5] and in [6] was “inactive” throughout.

Consider `Clc1cc2c(cc1Cl)Oc1cc(Cl)c(Cl)cc1O2`, for which the viability change, negative = cytotoxic in experiment [1] was -2.52% [at 0.349 µM]; in [3] it was -0.641% [at 0.349 µM]; in [6], -1.69% [at 0.349 µM]. In addition, in experiment [2], the activity change, negative = inhibition was -7.47% [at 0.435 µM]. Besides, the activity change, negative = cytotoxicity in [4] is -2.86% [at 0.349 µM]. In experiment [5], the activity, negative = inhibition is 103% [at 0.349 µM].

For `Cl/C=C/CCl`, the Potency entry in experiment [1], in experiment [2], in experiment [3], in [4], in experiment [5] and in experiment [6] was “inactive” each time. The Potency entry in [7] and in [8] was “inactive” throughout.

For the compound `NC(=O)OCCCc1ccccc1`, the Potency entry in experiment [1], in experiment [2], in [3], in experiment [4] and in [6] was “inactive” throughout.

Consider `O=CCCl`, for which the Potency entry in experiment [1], in [2], in experiment [3], in experiment [4], in experiment [5] and in experiment [6] was “inactive” throughout.

Take `C#CCOC(=O)/C=C(C)/C=C/CC(C)CCCC(C)C` (configuration not stated): the Potency entry in experiment [1], in experiment [2], in [3], in experiment [4], in experiment [5] and in experiment [6] was “inactive” in each case. Further, the Potency result in experiment [7] and in experiment [8] was “inactive” each time.

`O=C(NC(O)C(Cl)(Cl)Cl)NC(O)C(Cl)(Cl)Cl` (configuration not stated): the Potency entry in experiment [1], in experiment [2], in experiment [3], in [4] and in experiment [6] was “inactive” throughout.

`CC(C)(O)C(Cl)(Cl)Cl`: the Potency result in experiment [1], in [2], in experiment [3], in experiment [4] and in [6] was “inactive” throughout.

Take `ClC1=C(Cl)C2(Cl)C(CBr)CC1(Cl)C2(Cl)Cl` (configuration not stated): the Potency entry in experiment [1], in [2], in experiment [3], in experiment [4] and in experiment [6] was “inactive” throughout.

Regarding `CC1=C2[C@H]3OC(=O)[C@@H](C)[C@@H]3CC[C@@]2(C)C=CC1=O`, the Potency entry in [1], in [2], in experiment [3], in experiment [4], in experiment [5] and in [6] was “inactive” throughout. In addition, the Potency entry in [7] and in experiment [8] was “inactive” each time.

With `C=CC1(C)OC(=O)N(c2cc(Cl)cc(Cl)c2)C1=O` (configuration not stated), the Potency entry in [1], in [2], in [3], in experiment [4] and in [6] was “inactive” in each case.

As to `CS(=O)(=O)Cl`, the Potency entry in experiment [1], in [2], in [3], in experiment [4], in [5] and in experiment [6] was “inactive” each time.

Turning to `O=C1CCCCC1Cl` (configuration not stated), the Potency entry in experiment [1], in [2], in experiment [3], in experiment [4] and in experiment [6] was “inactive” each time.

Consider `C=CCN1CC[C@]23CCCC[C@H]2[C@H]1Cc1ccc(O)cc13`, for which the Potency result in experiment [1], in experiment [2], in experiment [3], in experiment [4], in experiment [5] and in [6] was “inactive” each time. Besides, the Potency entry in [7] and in [8] was “inactive” each time.

`COc1ccc(CN2CCNCC2)c(OC)c1OC`: the Potency result in experiment [1], in experiment [2], in experiment [3], in [4], in experiment [5] and in [6] was “inactive” throughout. The Potency entry in [7] and in [8] was “inactive” throughout.

Consider `CCOC(=O)CCl`, for which the Potency result in experiment [1], in experiment [2], in [3], in [4], in experiment [5] and in [6] was “inactive” in each case.

With `COC(=O)[C@@H](N)CCCN/C(N)=N/[N+](=O)[O-]`, the Potency result in experiment [1], in [2], in [3], in [4] and in experiment [6] was “inactive” in each case.

In the case of `CC(=O)CN(CC(C)=O)N=O`, the Potency entry in experiment [1], in [2], in [3], in experiment [4], in [6] and in experiment [7] was “inactive” in each case. The Potency entry in experiment [8] is “inactive”.

As for `CC(C)(C)NC[C@H](O)c1ccc(O)cc1Cl`, the Potency entry in experiment [1], in experiment [2], in experiment [3], in [4], in experiment [6] and in [7] was “inactive” each time. Also, the Potency entry in experiment [8] was “inactive”.

For `CCN[C@@H](C)Cc1ccccc1`, the Potency result in [1], in [2], in [3], in experiment [4], in experiment [6] and in experiment [7] was “inactive” in each case. For the same compound, the Potency result in experiment [8] is “inactive”.

On to `CCC(C)(C#N)N=NC(C)(C#N)CC` (configuration not stated), for which the Potency entry in experiment [1], in [2], in experiment [3], in experiment [5], in experiment [9] and in experiment [6] was “inactive” in each case. Also, the Potency result in experiment [7] and in [8] was “inactive” throughout.

As for `CN(C)C(=O)Oc1cc(OC(=O)N(C)C)cc(C(O)CNC(C)(C)C)c1` (configuration not stated), the Potency result in experiment [1], in experiment [2], in experiment [3], in experiment [4], in experiment [6] and in experiment [7] was “inactive” each time. Also, the Potency result in experiment [8] was “inactive”.

Consider `BrCCc1ccccc1`, for which the Potency entry in [1], in [2], in [3], in [5], in experiment [9] and in [6] was “inactive” each time. In addition, the Potency result in experiment [7] and in [8] was “inactive” in each case.

Consider `CCCOc1nn(C(=O)NS(=O)(=O)c2ccccc2C(=O)OC)c(=O)n1C`, for which the Potency result in [1], in [2], in experiment [3], in experiment [5], in [9] and in experiment [6] was “inactive” each time.

For the compound `CC(C)(C1CCC(O)CC1)C1CCC(O)CC1` (configuration not stated), the Potency result in experiment [1], in experiment [2], in [3], in [5] and in experiment [6] was “inactive” each time. Besides, the Potency in experiment [9] is 19.3 µM (active).

In the case of `C1CN2CCC1CC2`, the Potency entry in experiment [1], in [2], in experiment [3], in experiment [5], in [9] and in experiment [6] was “inactive” throughout.

On to `CCOC1Oc2ccc(OS(C)(=O)=O)cc2C1(C)C` (configuration not stated), for which the Potency entry in [1], in experiment [2], in [3], in experiment [5] and in experiment [6] was “inactive” each time. In experiment [9], the Potency is 30.4 µM (active).

Turning to `ClCOCCl`, the Potency result in experiment [1], in experiment [2], in experiment [3], in experiment [4] and in experiment [6] was “inactive” each time.

Regarding `COP(=O)(OC)O/C(C)=C/C(=O)N(C)C`, the Potency entry in [1], in experiment [2], in [3], in [4], in [6] and in [7] was “inactive” throughout. Moreover, in [8], the Potency result was “inactive”.

With `[P]#[In]`, the Potency entry in experiment [1], in experiment [2], in experiment [3], in [5], in experiment [9] and in experiment [6] was “inactive” each time. The Potency result in [7] and in experiment [8] was “inactive” in each case.

Take `CNC(=O)Oc1cc(C)c(N(C)C)c(C)c1`: the Potency result in [1], in experiment [2], in [3], in [4], in [6] and in experiment [7] was “inactive” each time. For the same compound, the Potency entry in experiment [8] was “inactive”.
